# Data taken from PubChem BioAssay.
# Calls of active or inactive are those of the source.
# What was measured:
# [1] = system: Plasmodium falciparum Sir2 (PF13_0152, Sir2A); test: Plasmodium falciparum Sir2A binding compounds – biochemical, small-molecule microarray, 635 nm fluorescence, primary screen (AID 1098); conditions: fluorescence 635 nm, higher = more signal;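 note: score merges spot fluorescence intensity with its signal-to-noise ratio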
# [2] = probe aDKK1 binding to arrayed compounds – biochemical, biotinylated probe, 635/667 nm fluorescence, primary screen (AID 1099); conditions: small-molecule microarray, higher = more signal;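 note: score merges 667nm spot fluorescence with signal to noise across triplicate slides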
# [3] = probe aCHRDL2 binding to arrayed compounds – biochemical, biotinylated probe, 635/667 nm fluorescence, primary screen (AID 1100); conditions: small-molecule microarray, higher = more signal
# [4] = change in splice reporter luminescence, either direction, cell-based, HEK293, spliceosome inhibition project, primary screen (AID 1101); conditions: HEK293 splicing luciferase reporter, 24 h, higher = more signal, called active from +8 up or from −8 down;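 note: HEK293 cells carrying a splicing-competent luciferase reporter gene; test concentration not given here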
# [5] = molecular target: Fibroblast growth factor 10 (Homo sapiens) (UniProt O15520); test: compounds binding fibroblast growth factor 10 – biochemical, small-molecule microarray, 635 nm fluorescence, primary screen (AID 1102); conditions: FGF10 binding, fluorescence 635 nm, higher = more signal
# Fibroblast growth factor 10 (Homo sapiens), sequence (O15520 whole entry, looked up): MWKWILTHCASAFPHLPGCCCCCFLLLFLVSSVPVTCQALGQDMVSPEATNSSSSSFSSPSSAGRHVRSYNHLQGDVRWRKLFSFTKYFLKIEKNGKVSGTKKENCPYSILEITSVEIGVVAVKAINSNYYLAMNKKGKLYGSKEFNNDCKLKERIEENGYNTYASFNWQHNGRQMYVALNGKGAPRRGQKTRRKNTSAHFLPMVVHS
# [6] = system: glycogen synthase kinase-3 (GSK3A per assay name; protocol says GSK3B); test: compounds binding glycogen synthase kinase-3 – biochemical, small-molecule microarray, 635 nm fluorescence, GSK3A, primary screen (AID 1103); conditions: fluorescence 635 nm, higher = more signal; note: the record names both GSK3A and GSK3B
# [7] = molecular target: Epidermal growth factor receptor (Homo sapiens) (UniProt P00533); test: compounds binding epidermal growth factor receptor – biochemical, small-molecule microarray, 635 nm fluorescence, primary screen (AID 1104); conditions: EGFR binding, higher = more signal;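 note: score merges 667 nm emission intensity with spot signal to noise over triplicate slides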
# Epidermal growth factor receptor (Homo sapiens), sequence (P00533 whole entry, looked up): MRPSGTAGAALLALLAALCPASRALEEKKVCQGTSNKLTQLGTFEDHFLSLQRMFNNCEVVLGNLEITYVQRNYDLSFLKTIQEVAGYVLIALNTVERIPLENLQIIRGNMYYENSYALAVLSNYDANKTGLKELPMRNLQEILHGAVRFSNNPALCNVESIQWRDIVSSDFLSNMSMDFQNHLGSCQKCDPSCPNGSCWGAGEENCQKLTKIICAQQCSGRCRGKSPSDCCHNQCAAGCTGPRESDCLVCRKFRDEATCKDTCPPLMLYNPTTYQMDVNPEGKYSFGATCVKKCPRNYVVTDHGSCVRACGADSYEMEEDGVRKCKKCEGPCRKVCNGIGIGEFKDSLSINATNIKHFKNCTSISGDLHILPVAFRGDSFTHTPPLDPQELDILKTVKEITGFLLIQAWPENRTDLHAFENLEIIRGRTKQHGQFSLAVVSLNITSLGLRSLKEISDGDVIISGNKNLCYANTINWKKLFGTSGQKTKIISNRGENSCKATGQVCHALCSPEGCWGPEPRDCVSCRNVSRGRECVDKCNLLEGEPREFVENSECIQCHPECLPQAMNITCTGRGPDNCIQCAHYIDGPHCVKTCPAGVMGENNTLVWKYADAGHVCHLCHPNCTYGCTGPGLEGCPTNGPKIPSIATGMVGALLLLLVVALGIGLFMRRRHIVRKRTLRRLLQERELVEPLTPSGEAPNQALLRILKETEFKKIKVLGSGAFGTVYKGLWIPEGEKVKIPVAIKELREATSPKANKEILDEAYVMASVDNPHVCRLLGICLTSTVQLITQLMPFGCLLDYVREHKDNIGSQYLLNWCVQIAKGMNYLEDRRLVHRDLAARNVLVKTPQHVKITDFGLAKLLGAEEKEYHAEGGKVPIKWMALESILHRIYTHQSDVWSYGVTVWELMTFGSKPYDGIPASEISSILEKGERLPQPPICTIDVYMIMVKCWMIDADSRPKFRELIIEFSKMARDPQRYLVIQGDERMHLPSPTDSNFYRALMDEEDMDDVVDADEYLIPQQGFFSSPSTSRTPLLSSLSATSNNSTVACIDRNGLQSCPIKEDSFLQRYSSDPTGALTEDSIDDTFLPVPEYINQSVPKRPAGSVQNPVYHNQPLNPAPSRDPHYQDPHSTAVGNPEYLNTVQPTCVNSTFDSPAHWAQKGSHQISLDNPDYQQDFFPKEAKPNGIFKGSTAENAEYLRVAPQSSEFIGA
# [8] = molecular target: Follistatin-related protein 3 (Homo sapiens) (UniProt O95633); test: compounds binding follistatin-related protein 3 – biochemical, small-molecule microarray, 635 nm fluorescence, primary screen (AID 1105); conditions: FSTL3 binding, higher = more signal;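 note: score merges emission near 667 nm and signal to noise per printed spot across three slides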
# Follistatin-related protein 3 (Homo sapiens), sequence (O95633 whole entry, looked up): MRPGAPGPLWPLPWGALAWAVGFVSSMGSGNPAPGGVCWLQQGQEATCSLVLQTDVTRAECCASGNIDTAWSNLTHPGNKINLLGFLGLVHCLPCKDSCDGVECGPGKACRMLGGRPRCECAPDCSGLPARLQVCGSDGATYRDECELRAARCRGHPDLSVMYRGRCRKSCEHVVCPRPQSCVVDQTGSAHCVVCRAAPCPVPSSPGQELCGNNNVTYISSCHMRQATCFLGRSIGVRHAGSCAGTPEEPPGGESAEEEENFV
# [9] = molecular target: Dickkopf-related protein 1 (Homo sapiens) (UniProt O94907); test: small molecules binding DKK1 protein – biochemical, small-molecule microarray, 635 nm fluorescence scan, primary screen (AID 1106); conditions: higher = more signal;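 note: score merges emission near 667 nm with signal to noise over three replicate slides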
# Dickkopf-related protein 1 (Homo sapiens), sequence (O94907 whole entry, looked up): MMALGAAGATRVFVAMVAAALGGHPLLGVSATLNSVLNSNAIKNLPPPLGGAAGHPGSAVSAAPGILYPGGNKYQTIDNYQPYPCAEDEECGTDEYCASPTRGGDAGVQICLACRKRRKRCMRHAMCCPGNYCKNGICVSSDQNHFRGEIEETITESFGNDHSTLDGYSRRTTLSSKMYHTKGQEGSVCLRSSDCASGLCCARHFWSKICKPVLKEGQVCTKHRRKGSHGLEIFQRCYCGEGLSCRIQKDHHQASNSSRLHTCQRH
# [10] = system: Inhibin beta A chain (activin A); test: small molecules binding activin A – biochemical, small-molecule microarray, 635 nm fluorescence scan, primary screen (AID 1107); conditions: INHBA, higher = more signal;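 note: mouse activin A protein probed at 4.33 µg/mL on printed slides; score merges bound-protein fluorescence near 667 nm with spot signal-to-noise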
# [11] = system: Human papillomavirus type 1a protein E7 (residues 44-93); test: small molecules binding HPV E7 44-93 – biochemical, small-molecule microarray, residues 44-93, 635 nm fluorescence, primary screen (AID 1108); conditions: fluorescence 635 nm, higher = more signal;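 note: E7 fragment applied at 1 µg/mL in TBST for 1 h at 4 C; score combines spot fluorescence with its signal to noise ratio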
# [12] = hepatitis C replication reporter changes, two-sided – Huh7 cells, luciferase reporter, HCV replication inhibitor project, primary screen (AID 1109); conditions: Huh7 HCV replicon luciferase reporter, 48 h; higher = more signal;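 note: huh7 hepatoma cells harbouring a luciferase neomycin HCV replicon reporter; luciferase luminescence as measure of HCV replicon replication; test concentration not given here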
# [13] = molecular target: Left-right determination factor 2 (Homo sapiens) (UniProt O00292); test: small molecules binding LEFTY2 protein – biochemical, small-molecule microarray, 635 nm fluorescence scan, primary screen (AID 1110); conditions: higher = more signal
# Left-right determination factor 2 (Homo sapiens), sequence (O00292 whole entry, looked up): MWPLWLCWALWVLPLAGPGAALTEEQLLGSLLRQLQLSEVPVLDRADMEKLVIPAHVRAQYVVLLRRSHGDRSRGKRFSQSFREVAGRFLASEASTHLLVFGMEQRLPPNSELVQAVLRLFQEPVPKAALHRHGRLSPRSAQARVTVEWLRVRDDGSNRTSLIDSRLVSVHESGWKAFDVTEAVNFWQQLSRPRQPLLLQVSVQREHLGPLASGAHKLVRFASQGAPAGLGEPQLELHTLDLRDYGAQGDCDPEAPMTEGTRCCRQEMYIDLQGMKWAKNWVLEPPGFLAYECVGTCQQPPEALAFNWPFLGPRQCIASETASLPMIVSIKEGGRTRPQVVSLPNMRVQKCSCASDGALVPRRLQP
# [14] = molecular target: Calmodulin-1 (Homo sapiens) (UniProt P0DP23); test: small molecules binding calmodulin-1 with EGTA – biochemical, small-molecule microarray, Cy5-labelled CALM1, profiling panel (AID 1111); conditions: Cy5-CALM1 binding fluorescence, higher = more signal;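 note: labelled calmodulin applied in Tris saline Tween buffer holding calcium plus EGTA and DTT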
# [15] = molecular target: Calmodulin-1 (Homo sapiens) (UniProt P0DP23); test: small molecules binding Ca-loaded calmodulin-1 – biochemical, small-molecule microarray, Cy5-labelled CALM1, plus calcium, artefact control for SMM control-protein annotation, profiling panel (AID 1112); conditions: Cy5-CALM1 binding fluorescence, higher = more signal;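 note: score merges spot fluorescence with signal to noise from triplicate slides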
# [16] = probe aWnt5a binding to arrayed compounds – biochemical, biotinylated probe, 635/667 nm fluorescence, primary screen (AID 1113); conditions: small-molecule microarray, higher = more signal;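 note: score merges 667 nm fluorescence intensity with signal-to-noise per printed feature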
# [17] = probe aShh binding to arrayed compounds – biochemical, biotinylated probe, 635/667 nm fluorescence, primary screen (AID 1114); conditions: small-molecule microarray, higher = more signal;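 note: probe is biotin-labelled aShh protein from a stem cell growth factor screen; measures binding of labelled protein to compounds printed on the slide; score merges feature fluorescence at 667 nm with signal-to-noise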
# [18] = probe aNog binding to arrayed compounds – biochemical, biotinylated probe, 635/667 nm fluorescence, primary screen (AID 1115); conditions: small-molecule microarray, higher = more signal;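 note: probe is biotinylated aNog protein used at 0.15 µg/mL for 1 h at 4 C; z-score combines 667 nm fluorescence of each spot with its signal to noise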
# [19] = molecular target: Torsin-1A-interacting protein 1 (Homo sapiens) (UniProt Q5JTV8); test: compound microarray binding of lysate hLAP1 – cell lysate, small-molecule microarray, COS7 lysate, 635/667 nm fluorescence, primary screen (AID 1116); conditions: 635 nm fluorescence, higher = more signal
# Torsin-1A-interacting protein 1 (Homo sapiens), sequence (Q5JTV8 whole entry, looked up): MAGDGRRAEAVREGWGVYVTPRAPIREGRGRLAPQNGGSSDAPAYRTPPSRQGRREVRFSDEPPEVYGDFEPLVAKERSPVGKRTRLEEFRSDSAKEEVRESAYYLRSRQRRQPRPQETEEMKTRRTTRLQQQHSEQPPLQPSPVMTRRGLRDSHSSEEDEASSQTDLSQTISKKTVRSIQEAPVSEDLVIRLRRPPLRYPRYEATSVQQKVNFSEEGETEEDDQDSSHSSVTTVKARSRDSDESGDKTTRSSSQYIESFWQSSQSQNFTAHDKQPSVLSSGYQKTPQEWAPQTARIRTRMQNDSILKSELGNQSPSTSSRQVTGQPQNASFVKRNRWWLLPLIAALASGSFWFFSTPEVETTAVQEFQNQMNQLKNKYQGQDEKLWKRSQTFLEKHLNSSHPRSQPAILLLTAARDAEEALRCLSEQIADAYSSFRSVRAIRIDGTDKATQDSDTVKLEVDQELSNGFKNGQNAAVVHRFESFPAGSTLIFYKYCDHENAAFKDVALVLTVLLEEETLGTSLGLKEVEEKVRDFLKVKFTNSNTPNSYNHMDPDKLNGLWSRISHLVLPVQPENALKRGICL
# [20] = molecular target: Alpha-bungarotoxin (Bungarus multicinctus) (UniProt P60615); test: compounds binding labelled alpha-BTX control protein – biochemical, small-molecule microarray, Alexa647 label, 635/667 nm fluorescence, artefact control for SMM control protein annotation, profiling panel (AID 1117); conditions: alpha-BTX-A647 binding fluorescence, higher = more signal
# Alpha-bungarotoxin (Bungarus multicinctus), sequence (P60615 whole entry, looked up): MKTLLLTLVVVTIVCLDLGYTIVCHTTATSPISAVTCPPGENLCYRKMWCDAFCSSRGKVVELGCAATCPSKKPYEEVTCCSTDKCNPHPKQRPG
SMILES,composite z-score [1],composite z-score [2],composite z-score [3],z-score [4],composite z-score [5],composite z-score [6],composite z-score [7],composite z-score [8],composite z-score [9],composite z-score [10],composite z-score [11],z-score [12],composite z-score [13],composite z-score [14],composite z-score [15],composite z-score [16],composite z-score [17],composite z-score [18],composite z-score [19],composite z-score [20]
Cn1c2c(c3ccccc31)C(=O)C1NC2C=CC1(C)C(=O)OCc1ccccc1 (stereo not given),1.15,0.347,1.26,0.167 (inactive),-0.667,-0.788,-1.57,-1.58,-2.53,0.674,-0.369,-0.836,-1.71,0.682,1.13,-0.0887,0.123,0.771,1.38,1.92
CN1C(=O)C2C=CC(C(O)C(C)(C)C)N(Nc3ccccc3)C2C1=O (stereo not given),1.24,-0.108,0.211,1.06 (inactive),-0.0353,-0.0258,-0.639,-0.543,-0.406,0.941,-0.911,0.813,-0.428,-0.0143,-0.395,-0.0405,-0.24,0.779,-0.0378,0.531
CCOC1=C2C(c3ccc(C)cc3)N(S(=O)(=O)c3ccc(C)cc3)CC2n2c(=O)n(-c3ccccc3)c(=O)n2C1 (stereo not given),0.818,0.579,0.5,-0.0374 (inactive),1.04,1.29,0.559,1.26,0.424,0.329,1.32,-1.1,0.584,0.683,-0.332,0.0244,-0.0866,0.664,0.582,1.42
